Sampled rows, rich in hits. Any-hit rate of the full collection: about 31%.
CYP2C9 inh – blocks human cytochrome P450 2C9 | actives 20% (n = 96,000) | CYP2C9 Supersomes, luciferin-H conversion, luminescence | P11712 | inhibition, % at 5 µM;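 active = blocking of liver enzyme CYP2C9 beyond about 50% at 5 µM, limit read from the data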
Target sequence (P11712 whole entry, looked up): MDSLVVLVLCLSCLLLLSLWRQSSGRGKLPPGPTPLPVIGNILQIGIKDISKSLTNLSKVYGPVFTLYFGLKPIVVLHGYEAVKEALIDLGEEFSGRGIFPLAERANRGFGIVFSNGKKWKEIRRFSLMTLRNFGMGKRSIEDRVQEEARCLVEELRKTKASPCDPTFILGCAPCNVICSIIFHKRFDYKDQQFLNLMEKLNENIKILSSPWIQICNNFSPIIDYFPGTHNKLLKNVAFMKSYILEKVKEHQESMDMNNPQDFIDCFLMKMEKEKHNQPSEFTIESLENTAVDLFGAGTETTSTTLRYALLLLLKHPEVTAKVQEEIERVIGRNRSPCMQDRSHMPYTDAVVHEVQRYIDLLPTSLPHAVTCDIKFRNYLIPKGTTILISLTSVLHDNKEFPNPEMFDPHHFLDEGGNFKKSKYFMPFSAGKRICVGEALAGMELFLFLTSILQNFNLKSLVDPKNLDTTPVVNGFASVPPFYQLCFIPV
CYP2C19 activ – cytochrome P450 2C19 (human) activation | recombinant CYP2C19, luciferin-H EGE luminescence; hits give high values; 0 = fully inhibited enzyme, 1 = untreated enzyme | activation factor at 5 µM | 96,000 tested, under 10 active;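 active = activation factor of at least 2 at 5 µM in the primary screen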
PLAP act – activates human placental alkaline phosphatase | P05187 | AID 696 | activation fold at 20 µM | actives 1.2% (n = 96,000) | purified PLAP enzyme, luminescent substrate read-out; hits give high values; in the data active = activation fold above about 2
CYP2C19 inh – blocks human cytochrome P450 2C19 | inhibition, % at 5 µM | AID 778 | P33261 | CYP2C19 Supersomes, luciferin-H EGE luminescence, 30 min | actives 21% (n = 96,000);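 active = CYP2C19 inhibition above a set limit at 5 µM in the primary screen, cut at about 50% in these data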
CYP2C9 act – increases human cytochrome P450 2C9 activity | actives 1.4% (n = 96,000) | P11712 | recombinant CYP2C9, luciferin-H conversion, luminescence; hits give high values; factor 1 = untreated enzyme, 0 = blocked | activation factor at 5 µM;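 active = activation factor of 2 or more for CYP2C9 at a 5 µM dose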
A number is an active result.

Results for CCOc1cc2c3c(c1)C1(OCCO1)C(=O)N3C(C)(C)CC2C (stereo unspecified) ?
CYP2C9 inh: inactive; CYP2C19 activ: inactive; PLAP act: inactive; CYP2C19 inh: inactive; CYP2C9 act: inactive

What do the screens show for `COc1cccc(-n2nc(-c3ccnn3-c3ccc(C)cc3)c(=O)n(C)c2=O)c1`?
CYP2C9 inh: 84; CYP2C19 activ: inactive; PLAP act: inactive; CYP2C19 inh: 89; CYP2C9 act: inactive

What do the screens show for `COC(=O)C1=C(C)NC(=O)NC1c1ccsc1` (stereo unspecified)?
CYP2C9 inh: inactive; CYP2C19 activ: inactive; PLAP act: inactive; CYP2C19 inh: inactive; CYP2C9 act: inactive

How did N#Cc1ccc(CSc2nnc(NC(=O)C3CCCO3)s2)cc1 (stereo unspecified) do in these assays?
CYP2C9 inh: inactive; CYP2C19 activ: inactive; PLAP act: inactive; CYP2C19 inh: inactive; CYP2C9 act: inactive

What do the screens show for `Cc1cccc(NC(=O)CN2C(=O)N/C(=C/c3cc(C)n(C(C)C)c3C)C2=O)c1`?
CYP2C9 inh: 71; CYP2C19 activ: inactive; PLAP act: inactive; CYP2C19 inh: inactive; CYP2C9 act: inactive

Results for COc1ccc(S(=O)(=O)N=C2C=C(C)C(=O)C(C)=C2)cc1 ?
CYP2C9 inh: inactive; CYP2C19 activ: inactive; PLAP act: inactive; CYP2C19 inh: 66; CYP2C9 act: inactive

Results for CC(=O)c1ccc(NS(=O)(=O)Cc2ccccc2)cc1 ?
CYP2C9 inh: 97.1; CYP2C19 activ: inactive; PLAP act: inactive; CYP2C19 inh: 92.7; CYP2C9 act: inactive

How did CS(=O)(=O)Nc1ccc(C(=O)Nc2ccccc2C(=O)N2CCCC2)cc1 do in these assays?
CYP2C9 inh: inactive; CYP2C19 activ: inactive; PLAP act: inactive; CYP2C19 inh: inactive; CYP2C9 act: inactive

How did CC(NC(=O)N(Cc1ccccc1)Cc1ccc2c(c1)OCO2)(C(F)(F)F)C(F)(F)F do in these assays?
CYP2C9 inh: 93; CYP2C19 activ: inactive; PLAP act: inactive; CYP2C19 inh: 86; CYP2C9 act: inactive

What do the screens show for `COc1ccc(C(C)N2CC34C=CC(O3)C(C(=O)O)C4C2=O)cc1` (stereo unspecified)?
CYP2C9 inh: inactive; CYP2C19 activ: inactive; PLAP act: inactive; CYP2C19 inh: inactive; CYP2C9 act: inactive

What do the screens show for `CCOc1cc([C@H]2[C@@H]3CCCC[C@]3(O)CCN2CC(=O)NCc2ccco2)ccc1O`?
CYP2C9 inh: 54; CYP2C19 activ: inactive; PLAP act: inactive; CYP2C19 inh: 56; CYP2C9 act: inactive

Results for CCOC(=O)c1sc(NC(=S)NC(=O)c2cccc(Cl)c2)c(C(=O)OCC)c1C ?
CYP2C9 inh: inactive; CYP2C19 activ: inactive; PLAP act: inactive; CYP2C19 inh: inactive; CYP2C9 act: inactive

How did C=C(C)CSc1nncn1/N=C/c1ccc(OC)cc1 do in these assays?
CYP2C9 inh: 55; CYP2C19 activ: inactive; PLAP act: inactive; CYP2C19 inh: 63; CYP2C9 act: inactive

How did Cc1c(NC(=O)CSc2nnc3sc4ccccc4n23)c(=O)n(-c2ccccc2)n1C do in these assays?
CYP2C9 inh: inactive; CYP2C19 activ: inactive; PLAP act: inactive; CYP2C19 inh: inactive; CYP2C9 act: inactive

Results for O=C1C2C3C=CC(C3)C2C(=O)N1c1n[nH]c(-c2cccnc2)n1 (stereo unspecified) ?
CYP2C9 inh: inactive; CYP2C19 activ: inactive; PLAP act: inactive; CYP2C19 inh: inactive; CYP2C9 act: inactive

How did COc1cc(C(=O)NCCOc2ccccc2)c(Br)c(OC)c1OC do in these assays?
CYP2C9 inh: inactive; CYP2C19 activ: inactive; PLAP act: inactive; CYP2C19 inh: 65; CYP2C9 act: inactive

Results for COc1ccc(Cl)cc1S(=O)(=O)N1CCN(C(=O)COc2ccccc2)CC1 ?
CYP2C9 inh: inactive; CYP2C19 activ: inactive; PLAP act: inactive; CYP2C19 inh: 62; CYP2C9 act: inactive

How did Cc1c(C#N)c(N=CN(C)C)c(C(=O)c2ccccc2)n1-c1ccc(Br)cc1 do in these assays?
CYP2C9 inh: 61; CYP2C19 activ: inactive; PLAP act: inactive; CYP2C19 inh: 73; CYP2C9 act: inactive

Results for COc1cccc(OC)c1C(=O)NNC(=O)c1cccc(COc2ccc3c(c2)CCC3)c1 ?
CYP2C9 inh: inactive; CYP2C19 activ: inactive; PLAP act: 2; CYP2C19 inh: 57; CYP2C9 act: inactive

Results for CCNS(=O)(=O)c1cc(OC)ccc1OC ?
CYP2C9 inh: 90; CYP2C19 activ: inactive; PLAP act: inactive; CYP2C19 inh: 85; CYP2C9 act: inactive

How did CN(C)CCC(=O)NCC1OCCc2ccccc21 (stereo unspecified) do in these assays?
CYP2C9 inh: inactive; CYP2C19 activ: inactive; PLAP act: inactive; CYP2C19 inh: inactive; CYP2C9 act: inactive

Results for COC1(c2ccccc2)NC(=S)NN=C1c1ccccc1 (stereo unspecified) ?
CYP2C9 inh: 82; CYP2C19 activ: inactive; PLAP act: inactive; CYP2C19 inh: inactive; CYP2C9 act: inactive

What do the screens show for `COC(=O)c1ccccc1NC(=O)c1ccc(COc2ccc3c(c2)CCC3)cc1`?
CYP2C9 inh: inactive; CYP2C19 activ: inactive; PLAP act: inactive; CYP2C19 inh: inactive; CYP2C9 act: inactive

What do the screens show for `Cc1ccc(S(=O)(=O)c2cc3c(=O)n4cccc(C)c4nc3n(CC3CCCO3)c2=N)cc1` (stereo unspecified)?
CYP2C9 inh: inactive; CYP2C19 activ: inactive; PLAP act: inactive; CYP2C19 inh: inactive; CYP2C9 act: inactive

Results for COc1ccccc1NC(=O)C1CCCCN1S(=O)(=O)c1ccc(F)cc1 (stereo unspecified) ?
CYP2C9 inh: inactive; CYP2C19 activ: inactive; PLAP act: inactive; CYP2C19 inh: inactive; CYP2C9 act: 2.7

What do the screens show for `Cc1cc(F)ccc1S(=O)(=O)Nc1c(C)n(C)n(-c2ccccc2)c1=O`?
CYP2C9 inh: 50.4; CYP2C19 activ: inactive; PLAP act: inactive; CYP2C19 inh: 90.9; CYP2C9 act: inactive

What do the screens show for `CCOc1cccc(C(=O)N(Cc2ccc(F)cc2)C2CCS(=O)(=O)C2)c1` (stereo unspecified)?
CYP2C9 inh: inactive; CYP2C19 activ: inactive; PLAP act: inactive; CYP2C19 inh: 50.7; CYP2C9 act: inactive

Results for CC1CN(C(=O)C(C)Sc2nc3ccccc3s2)CC(C)O1 (stereo unspecified) ?
CYP2C9 inh: inactive; CYP2C19 activ: inactive; PLAP act: inactive; CYP2C19 inh: 94; CYP2C9 act: inactive

How did CN(CC(=O)O)S(=O)(=O)c1cc(Cl)ccc1Cl do in these assays?
CYP2C9 inh: inactive; CYP2C19 activ: inactive; PLAP act: inactive; CYP2C19 inh: inactive; CYP2C9 act: inactive

Results for Cc1cc(C)nc(Sc2c(C)n[nH]c2C)n1 ?
CYP2C9 inh: inactive; CYP2C19 activ: inactive; PLAP act: inactive; CYP2C19 inh: inactive; CYP2C9 act: inactive

Results for COc1ccc(S(=O)(=O)N2CCCCC2)cc1 ?
CYP2C9 inh: inactive; CYP2C19 activ: inactive; PLAP act: inactive; CYP2C19 inh: inactive; CYP2C9 act: inactive

Results for CCCc1nc(SCC(=O)N2CCCc3ccccc32)c2c(=O)n(C)c(=O)n(C)c2n1 ?
CYP2C9 inh: 94; CYP2C19 activ: inactive; PLAP act: inactive; CYP2C19 inh: inactive; CYP2C9 act: inactive

What do the screens show for `CCC(C)NC(=O)CSC1=Nc2ccccc2C2=NC(CC(=O)NCc3ccc(F)cc3)C(=O)N12` (stereo unspecified)?
CYP2C9 inh: inactive; CYP2C19 activ: inactive; PLAP act: inactive; CYP2C19 inh: inactive; CYP2C9 act: inactive

Results for Cc1cccc(CC(=O)Nc2cc(=O)n(C)c(=O)n2C)c1 ?
CYP2C9 inh: inactive; CYP2C19 activ: inactive; PLAP act: inactive; CYP2C19 inh: inactive; CYP2C9 act: inactive

How did COc1ccccc1-c1noc(-c2ccccc2C(=O)Nc2cccnc2)n1 do in these assays?
CYP2C9 inh: inactive; CYP2C19 activ: inactive; PLAP act: inactive; CYP2C19 inh: inactive; CYP2C9 act: inactive

How did CCOc1ccccc1CN1C(=O)NC(C)(c2ccccc2)C1=O (stereo unspecified) do in these assays?
CYP2C9 inh: inactive; CYP2C19 activ: inactive; PLAP act: inactive; CYP2C19 inh: 93.8; CYP2C9 act: inactive

Source: PubChem
